The structures appear in SMILES notation. Values without a mark were called inactive. Records with an inconclusive call do not appear. Calls of active or inactive are those of the source. Unless noted, calls follow the shape of the dose curve; as a rule, active = well fitted curve in either direction with a large enough effect (not every such curve was filed as active); inconclusive = small, poorly fitted or top-dose-only effect, or another doubt; inactive = flat fitted curve, though single readings scatter.

Test [1] deals with Lysosomal acid glucosylceramidase (Homo sapiens) (UniProt P04062). The experiment in a line: Glucocerebrosidase-p2 (AID 348; in the data active = potency below about 10 µM; also: potency is read from the fitted curve at half-maximal effect). To be noted: purified GBA, blue fluorogenic substrate, 40 min. The method, boiled down:
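Compounds titrated from 0.6 nM upwards against 0.2 nM enzyme in pH 5.9 citric acid/KH2PO4, taurocholate, tween-20; blue fluorogenic substrate 80 uM, 40 min room temperature, stopped and read Ex 365/Em 440 for AC50.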

Test [2] in a line: AP1 Signaling Pathway (AID 357).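 Also: ME-180 reporter cells stimulated with EGF at its EC50 level; % is scaled to controls: 0 for no effect and ±100 for the full control effect.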 To be noted: ME-180 AP-1-bla reporter, EGF-induced, beta-lactamase ratio, 5 h; at 7.69 µM (top of the series) unless noted. A digest of the protocol: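 AP-1-bla ME-180 cells, Opti-MEM + 0.5% dialyzed FBS, plated overnight 37 °C. Cpd titration + EC50 EGF, 5 h 37 °C. CCF4 2.5 h RT; ex 405, em 460/530 ratio → %activity, AC50.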
Test [3] has as its target Cytochrome P450 1A2 (Homo sapiens) (UniProt P05177). The experiment in a line: p450-cyp1a2 (AID 410; calls by dose curve; also: potency is read from the fitted curve at half-maximal effect). To be noted: recombinant CYP1A2, luciferin-ME demethylation, luminescence; series mostly up to 11.4 µM. The method, boiled down: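 Human CYP1A2 (20nM) demethylated Luciferin-ME at its Km (100uM) in 100mM KPO4. After 10 min compound preincubation, NADPH regeneration ran the reaction 60 min at room temperature. Luciferin was read by luminescence, normalized to 57 uM furafylline.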

Test [4] is described as follows: NFAT Signaling Pathway (AID 444).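 Also: carbachol stimulus at about its EC50 of 1 µM final; % is scaled to controls: 0 for no effect and ±100 for the full control effect.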 To be noted: Jurkat NFAT-bla M1, carbachol, beta-lactamase ratio, 5 h; at 7.69 µM (top of the series) unless noted. The method, boiled down: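 Jurkat cells with NFAT-driven β-lactamase reporter and co-expressed M1 receptor, stimulated with carbachol (final 1 uM, ~EC50), compound titration, 5 h at 37 °C. CCF4 loaded 1 h at RT; 460/530 nm ratio gave %activity and AC50.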

Test [5] addresses Glucocorticoid receptor (Homo sapiens) (UniProt P04150). The experiment in a line: GR-GFP Redistribution (AID 450;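 active = compounds whose dose series gives a full or clear partial fitted curve of increased nuclear translocation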; also: potency is read from the fitted curve at half-maximal effect). To be noted: U2OS GR-GFP nuclear translocation, laser cytometry, 2 h.
Test [6] has the same target. The experiment in a line: GR-EFC Redistribution (AID 451; calls by dose curve; also: potency is read from the fitted curve at half-maximal effect). To be noted: CHO-K1 GR-EFC translocation, beta-gal luminescence, 2 h. A digest of the protocol:
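CHO-K1 cells expressing nuclear EA and GR-ED fragments of b-gal; compounds titrated up to 46 uM final, 2 h at 37 C. GR nuclear translocation read as complemented b-gal luminescence after 1 h RT detection.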

For test [7], the target named is Mitogen-activated protein kinase 10 (Mus musculus) (UniProt Q61831). The experiment in a line: JNK3 AlphaScreen Assay (AID 530).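 Also: kinase came from lysate of stimulated human HepG2 cells; signal reports phosphorylation of biotinylated GST-cJun 1-79 at Ser73 with 10 µM ATP; % is scaled to controls: 0 for no effect and ±100 for the full control effect.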 To be noted: JNK3 lysate, c-Jun phosphorylation; series mostly up to 11.4 µM. The method, boiled down:
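qHTS format: compounds tested as titrations against IL-1beta/TNF-alpha-activated HepG2 lysate JNK3 with biotin-GST-cJun substrate and 10 uM ATP at room temperature. Loss of anti-phospho-cJun AlphaScreen signal indicates inhibition.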
Background: In Alpha technology, singlet oxygen from a donor bead excites a nearby acceptor bead.

In test [8] the target is 3',5'-cyclic-AMP phosphodiesterase 4B (Homo sapiens) (UniProt Q07343). The experiment in a line: qHTS Assay for Inhibitors of PDE-IV (AID 607; active = well fitted activation curve with a large enough effect in the main read-out, with a control signal flat, not every such curve was filed as active; also: % of control where 0% means no effect). To be noted: HEK293 ACTOne CNG channel cells, membrane potential fluorescence; series mostly up to 22.9 µM. A digest of the protocol: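 Cell-based read-out of cAMP via a modified cyclic nucleotide-gated channel and membrane potential dye (535/590 nm) in HEK293 cells expressing PDE4 endogenously. Compounds tested up to 22.9 uM final; 100 uM RO 20-1724 reference.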

Test [9] is described as follows: Stat Signaling Pathway (AID 446).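 Also: ME-180 cervical cancer cells given 40 pM IL-6 alongside compound; SIE-controlled beta-lactamase reporter measured as 460/530 nm FRET emission ratio; % is scaled to controls: 0 for no effect and ±100 for the full control effect.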 To be noted: ME-180 SIE beta-lactamase reporter, IL-6 stimulated, 5 h; at 7.69 µM (top of the series) unless noted. The method, boiled down:
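Reporter line: ME-180 cervical carcinoma, SIE-beta-lactamase. Treatment: compound with 40 pM IL-6, 5 hrs, 37 C, in low-serum OPTI-MEM with 10 mM HEPES pH 7.3. Detection: 460/530 nm fluorescence.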

Test [10] deals with Cytochrome P450 2C19 (Homo sapiens) (UniProt P33261). The experiment in a line: qHTS Assay for Inhibitors and Substrates of Cytochrome P450 2C19 (AID 899; active = well fitted curve in the direction sought with a large enough effect; an effect the other way counts as inactive or inconclusive; also: % is scaled to controls: 0 for no effect and ±100 for the full control effect; nearly all actives have a fitted effect of over 60% in size). To be noted: recombinant CYP2C19, luciferin-H EGE luminescence; series mostly up to 11.4 µM. The method, boiled down:
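Signal comes from luciferase acting on luciferin released by CYP2C19-mediated hydroxylation of Luciferin-H EGE, 10uM (KM). Assay mix: 5nM enzyme, 50mM KPO4; 60 min at 37C with NADPH regeneration. Data normalized against 57uM ketoconazole.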

The target of test [11] is Cytochrome P450 2C9 (Homo sapiens) (UniProt P11712). The experiment in a line: qHTS Assay for Inhibitors and Substrates of Cytochrome P450 2C9 (AID 883; active = well fitted curve in the direction sought with a large enough effect; an effect the other way counts as inactive or inconclusive; also: potency is read from the fitted curve at half-maximal effect; nearly all actives have a fitted effect of over 60% in size). To be noted: recombinant CYP2C9, luciferin-H luminescence, 60 min; series mostly up to 11.4 µM. The method, boiled down:
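Signal: luciferase luminescence reporting luciferin produced by CYP2C9. Conditions: 10nM enzyme, Luciferin-H 100uM at KM, 25mM KPO4, 37C, 60 min NADPH-driven reaction. Reference: 57uM sulphaphenazole as 100% inhibition.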

The target in test [12] is Cytochrome P450 3A4 (Homo sapiens) (UniProt P08684). The experiment in a line: qHTS Assay for Inhibitors and Substrates of Cytochrome P450 3A4 (AID 884; active = well fitted curve in the direction sought with a large enough effect; an effect the other way counts as inactive or inconclusive; also: potency is read from the fitted curve at half-maximal effect; nearly all actives have a fitted effect of over 50% in size). To be noted: recombinant CYP3A4, Luciferin-PPXE luminescence; series mostly up to 57.1 µM. The method, boiled down: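 20 nM human CYP3A4 with 25 uM Luciferin-PPXE (at KM) in 200 mM KPO4, preincubated 10 min with compound; NADPH regeneration started a 60 min RT reaction. Luciferin detected by luminescence, normalized to 57 uM ketoconazole as full inhibition.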
(Quantitative high-throughput screening tests each substance at several concentrations.)

Test [13] shares this target. The experiment in a line: qHTS Assay for Activators of Cytochrome P450 3A4 (AID 885; active = well fitted curve in the direction sought with a large enough effect; an effect the other way counts as inactive or inconclusive; also: nearly all actives have a fitted effect of over 65% in size). To be noted: recombinant CYP3A4, Luciferin-PPXE luminescence, 60 min; series mostly up to 11.4 µM. The method, boiled down:
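Signal was normalized against complete inhibition by 57 uM ketoconazole. The reaction used 20nM CYP3A4 with 25uM Luciferin-PPXE, 10-min compound preincubation and a 60-min NADPH-supported step at RT.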

For test [14], the target named is Cytochrome P450 2D6 (Homo sapiens) (UniProt P10635). The experiment in a line: qHTS Assay for Inhibitors and Substrates of Cytochrome P450 2D6 (AID 891; active = well fitted curve in the direction sought with a large enough effect; an effect the other way counts as inactive or inconclusive; also: potency is read from the fitted curve at half-maximal effect; nearly all actives have a fitted effect of over 60% in size). To be noted: recombinant CYP2D6, luciferin-ME EGE luminescence; series mostly up to 11.4 µM. A digest of the protocol:
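Human CYP2D6 (5 nM) with 30 uM Luciferin-ME EGE (at Km) in 100 mM KPO4, compound preincubated 10 min, then NADPH regeneration system for 60 min at room temperature. Luciferin read by luminescence; normalized to 1.43 uM quinidine.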

Chain of Glucocorticoid receptor (Homo sapiens) (P04150 whole entry, looked up): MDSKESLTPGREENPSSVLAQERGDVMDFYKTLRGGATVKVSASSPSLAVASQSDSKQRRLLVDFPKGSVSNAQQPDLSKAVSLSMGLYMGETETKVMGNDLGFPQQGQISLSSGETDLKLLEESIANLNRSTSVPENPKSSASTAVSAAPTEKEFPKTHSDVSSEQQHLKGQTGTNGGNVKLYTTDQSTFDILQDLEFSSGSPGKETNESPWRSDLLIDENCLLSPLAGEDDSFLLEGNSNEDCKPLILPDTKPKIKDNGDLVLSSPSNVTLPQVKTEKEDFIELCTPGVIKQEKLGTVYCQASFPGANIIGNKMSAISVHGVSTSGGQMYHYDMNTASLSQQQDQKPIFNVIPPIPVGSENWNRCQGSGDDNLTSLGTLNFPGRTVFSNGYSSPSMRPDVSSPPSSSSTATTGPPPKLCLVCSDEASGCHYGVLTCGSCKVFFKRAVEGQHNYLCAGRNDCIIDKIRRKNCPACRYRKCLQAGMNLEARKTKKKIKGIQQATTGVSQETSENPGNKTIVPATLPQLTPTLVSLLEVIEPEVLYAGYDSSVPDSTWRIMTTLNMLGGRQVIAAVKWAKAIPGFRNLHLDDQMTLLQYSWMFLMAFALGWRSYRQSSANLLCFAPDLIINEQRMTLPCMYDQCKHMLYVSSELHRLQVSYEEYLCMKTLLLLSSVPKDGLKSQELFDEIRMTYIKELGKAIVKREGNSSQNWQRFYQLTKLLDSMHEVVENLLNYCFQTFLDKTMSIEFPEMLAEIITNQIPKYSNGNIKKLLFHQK
Chain of Cytochrome P450 1A2 (Homo sapiens) (P05177 whole entry, looked up): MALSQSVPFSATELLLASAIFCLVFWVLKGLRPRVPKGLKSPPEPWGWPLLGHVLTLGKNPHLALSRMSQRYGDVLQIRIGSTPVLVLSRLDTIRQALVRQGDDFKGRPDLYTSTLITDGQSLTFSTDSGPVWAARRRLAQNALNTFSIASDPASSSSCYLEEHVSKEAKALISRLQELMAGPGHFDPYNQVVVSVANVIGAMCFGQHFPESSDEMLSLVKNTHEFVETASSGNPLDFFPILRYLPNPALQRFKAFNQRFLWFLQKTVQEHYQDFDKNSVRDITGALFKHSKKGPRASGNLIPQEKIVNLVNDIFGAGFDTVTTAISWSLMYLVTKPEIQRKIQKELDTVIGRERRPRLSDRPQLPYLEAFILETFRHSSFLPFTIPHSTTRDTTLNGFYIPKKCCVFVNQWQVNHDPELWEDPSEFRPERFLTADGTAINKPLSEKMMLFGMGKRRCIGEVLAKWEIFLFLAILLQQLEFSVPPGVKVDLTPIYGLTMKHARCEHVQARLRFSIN
Chain of Lysosomal acid glucosylceramidase (Homo sapiens) (P04062 whole entry, looked up): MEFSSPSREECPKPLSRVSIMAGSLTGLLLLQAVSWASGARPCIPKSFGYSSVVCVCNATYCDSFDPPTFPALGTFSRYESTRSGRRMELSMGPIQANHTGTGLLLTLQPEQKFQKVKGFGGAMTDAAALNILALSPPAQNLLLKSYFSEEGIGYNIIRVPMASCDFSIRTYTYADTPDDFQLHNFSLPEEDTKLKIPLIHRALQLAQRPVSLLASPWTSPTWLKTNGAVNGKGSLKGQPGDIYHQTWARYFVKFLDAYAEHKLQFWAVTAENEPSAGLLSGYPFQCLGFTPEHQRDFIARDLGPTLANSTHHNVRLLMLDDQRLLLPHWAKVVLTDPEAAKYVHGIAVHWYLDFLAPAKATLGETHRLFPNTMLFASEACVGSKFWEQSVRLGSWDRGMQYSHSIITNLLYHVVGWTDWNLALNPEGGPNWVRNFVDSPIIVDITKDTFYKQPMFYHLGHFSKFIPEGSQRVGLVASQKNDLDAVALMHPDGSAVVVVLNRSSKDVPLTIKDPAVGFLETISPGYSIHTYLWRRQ
Chain of 3',5'-cyclic-AMP phosphodiesterase 4B (Homo sapiens) (Q07343 whole entry, looked up): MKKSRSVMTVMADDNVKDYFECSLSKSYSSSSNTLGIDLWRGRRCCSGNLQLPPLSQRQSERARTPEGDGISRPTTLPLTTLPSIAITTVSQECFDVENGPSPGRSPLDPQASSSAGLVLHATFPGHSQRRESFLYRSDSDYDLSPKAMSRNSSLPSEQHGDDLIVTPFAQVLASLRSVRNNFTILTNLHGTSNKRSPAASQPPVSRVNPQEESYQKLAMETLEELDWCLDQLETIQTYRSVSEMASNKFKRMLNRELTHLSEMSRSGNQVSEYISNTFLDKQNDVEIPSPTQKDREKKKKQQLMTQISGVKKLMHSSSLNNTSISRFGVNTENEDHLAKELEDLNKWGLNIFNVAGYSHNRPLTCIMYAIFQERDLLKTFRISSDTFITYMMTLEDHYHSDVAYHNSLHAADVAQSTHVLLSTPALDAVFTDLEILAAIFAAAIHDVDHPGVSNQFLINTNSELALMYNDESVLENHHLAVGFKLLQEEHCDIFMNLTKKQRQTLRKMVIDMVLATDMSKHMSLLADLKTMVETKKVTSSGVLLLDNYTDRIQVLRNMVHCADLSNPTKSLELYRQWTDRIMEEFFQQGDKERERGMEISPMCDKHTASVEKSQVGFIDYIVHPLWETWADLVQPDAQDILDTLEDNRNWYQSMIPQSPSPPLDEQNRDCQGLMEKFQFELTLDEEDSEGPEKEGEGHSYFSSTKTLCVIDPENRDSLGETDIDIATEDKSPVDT
Chain of Cytochrome P450 3A4 (Homo sapiens) (P08684 whole entry, looked up): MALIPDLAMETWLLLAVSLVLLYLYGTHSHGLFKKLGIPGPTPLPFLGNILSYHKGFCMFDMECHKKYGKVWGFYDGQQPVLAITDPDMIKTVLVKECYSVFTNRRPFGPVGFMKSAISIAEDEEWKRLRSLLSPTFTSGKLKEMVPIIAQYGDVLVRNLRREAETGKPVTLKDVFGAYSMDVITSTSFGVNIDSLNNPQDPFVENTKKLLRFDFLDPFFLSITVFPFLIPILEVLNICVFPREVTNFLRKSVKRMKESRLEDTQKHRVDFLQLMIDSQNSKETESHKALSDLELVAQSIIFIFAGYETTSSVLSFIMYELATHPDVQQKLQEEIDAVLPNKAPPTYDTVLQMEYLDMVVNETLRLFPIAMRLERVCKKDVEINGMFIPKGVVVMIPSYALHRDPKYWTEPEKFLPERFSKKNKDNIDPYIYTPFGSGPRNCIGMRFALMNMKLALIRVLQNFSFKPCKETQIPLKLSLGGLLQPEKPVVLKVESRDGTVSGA
Chain of Cytochrome P450 2C19 (Homo sapiens) (P33261 whole entry, looked up): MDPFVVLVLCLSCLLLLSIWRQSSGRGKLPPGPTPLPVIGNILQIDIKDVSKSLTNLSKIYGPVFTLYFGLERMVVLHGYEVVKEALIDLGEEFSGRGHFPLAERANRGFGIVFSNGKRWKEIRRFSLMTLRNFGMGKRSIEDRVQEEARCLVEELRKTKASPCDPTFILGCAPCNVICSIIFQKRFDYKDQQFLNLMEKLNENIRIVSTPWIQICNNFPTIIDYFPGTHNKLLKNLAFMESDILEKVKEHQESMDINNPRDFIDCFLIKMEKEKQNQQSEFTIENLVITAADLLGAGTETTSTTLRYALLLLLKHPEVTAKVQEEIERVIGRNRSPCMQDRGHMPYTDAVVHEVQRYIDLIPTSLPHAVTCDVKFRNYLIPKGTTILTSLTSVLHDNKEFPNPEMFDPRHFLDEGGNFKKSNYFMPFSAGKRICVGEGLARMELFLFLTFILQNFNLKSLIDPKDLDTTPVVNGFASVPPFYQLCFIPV
Chain of Cytochrome P450 2C9 (Homo sapiens) (P11712 whole entry, looked up): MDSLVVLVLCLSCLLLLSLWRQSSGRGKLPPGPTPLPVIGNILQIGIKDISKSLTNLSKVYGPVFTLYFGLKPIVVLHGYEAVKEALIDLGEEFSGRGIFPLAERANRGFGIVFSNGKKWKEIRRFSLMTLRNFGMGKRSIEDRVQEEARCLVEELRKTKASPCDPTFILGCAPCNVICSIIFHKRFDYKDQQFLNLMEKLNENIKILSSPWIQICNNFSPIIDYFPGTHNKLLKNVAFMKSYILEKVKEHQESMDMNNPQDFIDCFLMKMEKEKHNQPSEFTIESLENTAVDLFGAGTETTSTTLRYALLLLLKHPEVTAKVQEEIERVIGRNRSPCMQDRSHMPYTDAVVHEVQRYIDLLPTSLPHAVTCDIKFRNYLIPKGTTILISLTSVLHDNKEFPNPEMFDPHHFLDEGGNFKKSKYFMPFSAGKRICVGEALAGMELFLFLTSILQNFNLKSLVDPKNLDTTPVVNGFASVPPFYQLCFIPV
Chain of Cytochrome P450 2D6 (Homo sapiens) (P10635 whole entry, looked up): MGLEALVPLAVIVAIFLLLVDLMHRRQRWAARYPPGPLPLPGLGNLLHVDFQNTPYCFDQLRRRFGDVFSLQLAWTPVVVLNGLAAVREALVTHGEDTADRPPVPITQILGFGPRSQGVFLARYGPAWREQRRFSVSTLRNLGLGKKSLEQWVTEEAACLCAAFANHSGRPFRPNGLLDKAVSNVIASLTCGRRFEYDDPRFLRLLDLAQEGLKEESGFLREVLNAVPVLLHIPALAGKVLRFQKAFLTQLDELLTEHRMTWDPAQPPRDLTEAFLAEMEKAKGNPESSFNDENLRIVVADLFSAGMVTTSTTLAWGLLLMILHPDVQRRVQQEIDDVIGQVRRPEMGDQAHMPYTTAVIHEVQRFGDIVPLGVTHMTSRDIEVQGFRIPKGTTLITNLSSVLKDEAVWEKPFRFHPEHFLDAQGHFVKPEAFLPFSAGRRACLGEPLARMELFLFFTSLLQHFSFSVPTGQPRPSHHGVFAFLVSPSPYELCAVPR

In the case of `CC(=O)Nc1nc(NC(C)=O)c2[nH]c(CO)nc2n1`, the Potency in test [1] was greater than 11.4 µM; in [5] it was greater than 46 µM; in [6] it was greater than 9.22 µM. The activity change, negative = inhibition in test [2] is 9.97%; in test [4] it was 1.8%. In addition, the Potency entry in test [3], in test [7] and in test [8] was “inactive” each time.
For the molecule `C=C(Br)CN(C)CC(=C)Br`, the Potency in test [1] was greater than 11.4 µM; in [5], greater than 46 µM; in test [6] it was greater than 9.22 µM. Further, the activity change, negative = inhibition is 0.791% in test [2] and 0.988% in [4]. The Potency result in [3], in test [7] and in test [8] was “inactive” throughout.
For the molecule `O=C(O)c1cc(=O)[nH]c(=S)[nH]1`, the Potency in test [1] was greater than 11.4 µM; in test [5], greater than 46 µM; in test [6], greater than 9.22 µM. Moreover, the activity change, negative = inhibition in [2] was -9.52%; in test [3] it was -10.7% [at 2.29 µM]; in test [4] it was 5.67%. The Potency entry in test [7] and in test [8] was “inactive” each time.
Take `O=C(O)c1c2c(c(O)c3c1CN(C1CCCCC1)CO3)OCN(C1CCCCC1)C2`: the Potency in test [1] was greater than 11.4 µM; in test [5] it was greater than 46 µM; in test [6] it was greater than 9.22 µM. For the same molecule, the activity change, negative = inhibition was 4.96% in test [2] and 29.1% in test [4]. Further, the Potency result in [3], in test [7] and in test [8] was “inactive” each time.
In the case of `C[C@@]12CCC(=O)C=C1CC[C@H]1[C@@H]2[C@@H](O)C[C@]2(C)[C@@H]1CC[C@@]2(O)C(=O)CO`, in [1], the Potency is greater than 11.4 µM. The activity change, negative = inhibition was -10.2% in test [2] and 14% in test [4]. Besides, the Potency result in test [3], in test [7], in test [8] and in [10] was “inactive” throughout. Also, the activity, negative = inhibition in [9] is 4.86%.
With `C[C@H]1CCCC2(CC[N+](C)(CCC[N+](C)(C)C)CC2)C1` (stereo partly drawn), the results for the Potency in test [1], in test [5] and in test [6] were 11.6 µM, greater than 46 µM and greater than 9.22 µM, respectively. In addition, the results for the activity change, negative = inhibition in [2] and in [4] were 14.2% and -5.86%, respectively. The Potency entry in test [3], in [7] and in [8] was “inactive” throughout.
`Cc1c2cnccc2c(C)c2c1c1ccccc1n2CCOC(=O)c1ccccc1`: the Potency in test [1] is greater than 11.4 µM; in test [3], 0.0794 µM (active); in [5], greater than 46 µM; in test [6], greater than 9.22 µM; in test [11], 3.16 µM (active); in test [12] it was 0.631 µM (active). Moreover, the Potency in test [14] is 3.16 µM (active). The activity change, negative = inhibition is 2.26% in [2] and -4.41% in test [4]. The Potency entry in test [7], in test [8] and in test [13] was “inactive” in each case.
As for `NC[C@H]1O[C@H](n2cnc3c(N)ncnc32)C[C@@H]1O`, the Potency is greater than 11.4 µM in [1], greater than 46 µM in [5] and greater than 9.22 µM in test [6]. The results for the activity change, negative = inhibition in [2] and in test [4] were -8.42% and 7.55%, respectively. In addition, the Potency result in test [3], in test [7] and in test [8] was “inactive” in each case.

Values taken from PubChem BioAssay (NCATS).
